Only some compounds are listed: those with a hit (about 5.7% of all), similar ones and a draw of the others.
GLP1R cytotox: cytotoxic in the GLP-1 receptor inverse agonist counter-screen; HEK293 cAMP-luciferase reporter cells, luminescence, 24 h; Potency, µM (highest dose often 38.3 µM), inactives show at the top dose activity change, negative = inhibition, actives largely listed as inhibitors; 0.13% of 410,000 active; AID 624418;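 also: loss of luciferase light is scored as toxicity; potency is read from the fitted curve at half-maximal effect; % is scaled to controls: 0 for no effect and ±100 for the full control effect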
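Luminescence readout: signal drop marks cytotoxicity. Plated cells grew 12 h at 37 °C, 5% CO2, received 23 nL compound for 24 h, then got luciferase reagent, read after 12 min at RT.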
ClpP mod: qHTS Assay for Activators of ClpP. ATP-dependent Clp protease proteolytic subunit (Bacillus subtilis (strain 168)), P80244. purified B. subtilis ClpP, FRET peptide cleavage, 20 min. Potency, µM (highest dose often 57.5 µM), for the others: at the top dose activity change, negative = active. 1.9% of 340,000 active. AID 651965, 2013; active = well fitted falling curve with a large enough effect; inconclusive = small, poorly fitted or top-dose-only effect; inactive = no such curve, though single readings can be large or run the other way; also: potency is read from the fitted curve at half-maximal effect; the source files actives as falling curves though it sought activators and does not explain the sign; nearly all actives have a fitted effect of over 65% in size
Target sequence (P80244 whole entry, looked up): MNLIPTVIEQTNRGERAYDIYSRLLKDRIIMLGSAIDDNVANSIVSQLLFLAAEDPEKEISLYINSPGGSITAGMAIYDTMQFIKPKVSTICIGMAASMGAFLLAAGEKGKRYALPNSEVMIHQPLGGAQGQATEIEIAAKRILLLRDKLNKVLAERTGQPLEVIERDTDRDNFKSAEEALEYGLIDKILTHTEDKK
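Buffer: 100 mM Tris/HCl pH8, 100 mM KCl, 0.05% low protease BSA, 2.5% glycerol, 0.01% Tween-20. ClpP 10 microg/mL final; 20 min RT; delta FRET normalized to ADEP and DMSO controls.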
D3 ag: D3 dopamine receptor (human) agonism; 0.58% of 410,000 active; max activation, %; AID 652048; D3R DiscoveRx beta-arrestin cells, luminescence, 90 min; P35462; in the data active = max activation above about 30%; also: 0% is about no effect
Target sequence (P35462 whole entry, looked up): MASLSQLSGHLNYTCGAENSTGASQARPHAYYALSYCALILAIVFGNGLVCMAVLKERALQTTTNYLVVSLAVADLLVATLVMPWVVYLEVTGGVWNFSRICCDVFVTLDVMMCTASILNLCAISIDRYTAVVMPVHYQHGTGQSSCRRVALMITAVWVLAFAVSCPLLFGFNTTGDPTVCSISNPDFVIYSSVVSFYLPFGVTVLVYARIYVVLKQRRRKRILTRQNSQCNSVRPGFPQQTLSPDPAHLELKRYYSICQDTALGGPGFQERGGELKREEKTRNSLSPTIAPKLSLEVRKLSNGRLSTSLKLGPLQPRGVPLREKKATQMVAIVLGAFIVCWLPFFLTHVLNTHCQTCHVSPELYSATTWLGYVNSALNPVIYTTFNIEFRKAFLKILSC
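Agonist-mode cell screen: cells plated at 1500/well and incubated overnight at 37 °C, then exposed to library compounds for 90 min at 37 °C. Detection reagent was added for 30–60 min at room temperature, and luminescence was read.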
GLP1R inv ag: GLP-1 receptor (human) inverse agonism | HEK293 GLP-1R CRE-luciferase, luminescence, 24 h; GLP-1R form is constitutively active | 1.6% of 410,000 active | Potency, µM (doses to about 38.3 µM), without a hit: at the highest dose activity change, negative = inhibition, hits mostly inhibitors | AID 624417; also: potency is read from the fitted curve at half-maximal effect; % is scaled to controls: 0 for no effect and ±100 for the full control effect; nearly all actives have a fitted effect of over 55% in size
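qHTS in 1536-well format: reporter HEK293 cells expressing constitutive GLP-1R activity in DMEM + 10% Nu serum, 24 hr with compounds at 37 deg C, luminescence read after 12 min with detection reagent.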
GLP-1R agonist: agonists of human GLP-1 receptor; Potency, µM (doses to about 45.6 µM), without a hit: at the top dose activation, most hits filed as activators; 0.007% of 380,000 active; P43220; HEK293 GLP-1R CRE-luciferase, luminescence, 4-6 h; cells express a hypersensitive GLP-1R form; also: potency is read from the fitted curve at half-maximal effect; % of control where 0% means no effect
D3 antag: D3 dopamine receptor (human) antagonism | P35462 | D3R cells, DiscoveRx beta-arrestin luminescence, antagonist mode; hits give low values | max response, negative = inhibition, % | 2.5% of 360,000 active; in the data active = max response below about -50%; inconclusive = no clear call, values can overlap the other calls; also: % is scaled to controls: 0 for no effect and ±100 for the full control effect
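Cells plated overnight at 1500 cells/well, then exposed to library compounds with dopamine controls for 90 minutes at 37 degrees C. DiscoveRx reagent added for 30–60 minutes at room temperature; luminescence read, quantitative HTS format.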
* hit, by the source's call; u = inconclusive; x = not tested or not shown. Unless noted, calls follow the shape of the dose curve; as a rule, active = well fitted curve in the direction sought with a large enough effect; inconclusive = small, poorly fitted or top-dose-only effect, or another doubt; inactive = no such curve, though single readings can be large; an effect the other way counts as inactive or inconclusive.

SMILES | GLP1R cytotox | ClpP mod | D3 ag | GLP1R inv ag | GLP-1R agonist | D3 antag
CC(C)(C)c1ccc(-c2nnc(-c3ccccc3NC(=O)c3cccc(C(F)(F)F)c3)o2)cc1 | -7.0% | -1.8% | 5.3 | 13.8% | -1.3% | x
N#C/C(=C\c1cc(Br)c(O)c(Br)c1)c1nc2ccccc2c(=O)[nH]1 | 12.7% | 25.1µM* | -10.7 | -7.6% | x | x
CCOc1ccc(CNC(=O)Cn2nc(C)c3sc4ccccc4c3c2=O)cc1 | -1.5% | -4.5% | -11.3 | 1.6% | x | x
Cc1ccc(-c2cn(-c3cccc(Cl)c3)c(S(=O)(=O)CC(=O)Nc3ccccc3F)n2)cc1 | 5.0% | 0.9% | -3.9 | u | x | x
COc1ccc(Nc2nc(N)c(C(=O)c3ccc(F)cc3)s2)cc1 | 13.4% | -0.7% | 0.2 | u | -11.5% | -9.7
CC(C)(C)NC(=O)C(c1ccc(O)cc1)N(Cc1ccco1)C(=O)Cn1nnc(-c2cccs2)n1 (configuration not stated) | u | -1.2% | -4.0 | -0.1% | -0.9% | 4.2
Cc1ccc(/C=C2\CCC3=C2OC(N)=C(C#N)C3c2ccc(C)cc2)cc1 (configuration not stated) | 142.3% | 0.8% | -4.6 | u | -6.9% | 3.2
O=C1CC2(CCN(C(=O)c3ccc([N+](=O)[O-])cc3)CC2)Oc2ccccc21 | 4.3% | x | -20.6 | -10.8% | 5.9% | -21.7
CCCCCCCCCCCCCCCC(=O)O[C@@H]1CC(C)=C(\C=C/C(C)=C\C=C/C(C)=C\C=C\C=C(C)\C=C\C=C(C)\C=C\C2=C(C)C[C@@H](OC(=O)CCCCCCCCCCCCCCC)CC2(C)C)C(C)(C)C1 | x | x | x | x | -7.8% | x
CCCCn1cnc2c(c(-c3ccccc3)c(-c3ccccc3)n2Cc2ccco2)c1=N | u | -1.7% | 1.7 | u | -0.4% | -0.2
Nc1ccccc1C(=O)NNC1=C(C(=O)C(F)(F)F)CCC1 | u | x | 7.8 | u | 11.1% | -23.5
COc1cccc(-c2cc(C(=O)Nc3ccncc3)c3ccccc3n2)c1 | 8.2% | 12.6µM* | 5.0 | -36.5% | -13.8% | 32.7
CC1(C(=O)NCc2ccccc2)CN(S(C)(=O)=O)CC(=O)N1CCc1ccccc1F (configuration not stated) | 0.3% | -0.9% | 4.2 | -13.1% | x | 3.8
CCOc1ccccc1NC(=O)CSc1nc2ccccc2nc1N1CCOCC1 | 6.1% | -8.0% | 0.1 | 10µM* | 4.8% | 23.1
CCOc1ccccc1CNC(=O)c1cnn(-c2ccc(C)cc2)c1-n1cccc1 | 5.5% | -3.9% | 17.6 | -6.8% | x | x
COc1ccc(CNCc2cccc3ccccc23)cc1 | 0.7% | -0.4% | -7.9 | u | -0.2% | -60.0*
O=C(N/N=C/c1ccc(O)cc1O)C1CC1 | 3.0% | -12.9% | -1.0 | 20.3% | 3.5% | -91.6*
CCOC(=O)c1c(C)[nH]c(CCC(=O)NCc2cc(Br)ccc2OC)c1C | 15.5% | -2.9% | -12.1 | -19.9% | x | x
Cc1ccc(S(=O)(=O)N/N=C\c2cc([N+](=O)[O-])ccc2Cl)cc1 | 0.2% | 0.3% | -13.0 | 0.6% | 4.3% | -63.4*
CCOC(=O)[C@]12CCCC=C1N(Cc1ccccc1)C(=O)[C@H](CC(=O)NCC13CC4CC(CC(C4)C1)C3)C2 | -0.4% | -3.5% | -17.9 | u | x | -11.3
C/C=C/c1ccc(OCCCNCC(C)O)c(OC)c1 (configuration not stated) | -11.6% | -2.0% | -5.0 | 5.62µM* | 0.5% | -2.1
CCN1CCN(S(=O)(=O)c2cc(OCC(=O)NC3CCCCC3)c(C)cc2Cl)CC1 | 4.7% | -3.5% | -9.4 | 0.0% | 2.7% | -70.5*
CC(C)NC(C(=O)Nc1cc(Cl)cc(Cl)c1)c1ccccc1 (configuration not stated) | -11.6% | 28.2µM* | -12.4 | 7.94µM* | -3.7% | u
O=C(CSc1nccc(-c2cccs2)n1)Nc1cccc(Cl)c1 | 6.1% | x | 13.2 | -22.3% | 20.9% | 8.2
O=C1C(=C(O)c2ccccc2)C(=O)c2ccccc21 | u | -1.7% | -10.6 | 12.4% | 4.5% | u
SMILES | GLP1R cytotox | ClpP mod | D3 ag | GLP1R inv ag | GLP-1R agonist | D3 antag
COc1ccc(CNC(=O)CN2CCC(C(=O)c3ccc(OC)cc3)CC2)cc1 | u | 1.1% | -8.5 | 10µM* | -5.8% | u
COc1ccc(-c2nc(Cn3c(SCc4ccc(F)cc4)nc4cccnc43)c(C)o2)cc1 | 0.3% | -25.0% | 7.4 | -5.5% | x | x
CCOC(=O)N1CCc2c(sc(NCc3cc(OC)ccc3OC)c2C(=O)Nc2cc(OC)ccc2OC)C1 | 0.7% | -16.7% | 1.6 | 3.5% | x | x
CCOC(=O)C1CCC(CN(Cc2ccc(Cl)cc2)S(=O)(=O)c2ccc(F)c(C(=O)Nc3cccc(F)c3)c2)CC1 (configuration not stated) | 22.0% | -6.0% | -22.3 | -1.9% | x | x
Cc1cc(/C=C2\SC(=S)N(C)C2=O)c(C)n1-c1cccc(O)c1 | 3.1% | 0.9% | 10.9 | 2.82µM* | -3.3% | 16.7
COc1ccc(CNC(=O)Cn2c(SCC(=O)Nc3ccc(OC)cc3)nc3ccccc32)cc1 | -29.2% | -2.0% | 3.4 | -5.7% | x | x
CC(=O)c1ccc(C(=O)N2CCc3c([nH]c4ccccc34)C2c2cccc(C)n2)s1 (configuration not stated) | -26.4% | x | -33.2 | u | 21.0% | -56.5*
CC(CN1CCCCC1)OC(=O)/C=C/c1ccccc1 (configuration not stated) | 1.1% | -0.9% | -27.8 | 19.7% | -3.2% | -61.2*
O=C(NC1CCN(Cc2ccccc2)CC1)c1ccc(Cl)cc1Cl | -1.4% | -2.2% | -21.1 | -25.8% | 9.8% | u
Cc1cc(=O)n(Cc2c(F)cccc2Cl)c2c1c(C)nn2-c1cccc(F)c1 | -7.1% | 0.2% | -6.3 | -2.1% | x | x
COc1cccc(NC(=O)Cn2c(-c3nonc3N)nc3ccccc32)c1 | 11.3% | -1.8% | -2.1 | 11.1% | x | x
CCOC(=O)c1ccc2[nH]c(C)cc(=O)c2c1 | 1.0% | 3.55µM* | -11.5 | 19.4% | 3.4% | -26.2
COc1ccc(-n2c(=S)[nH]c3cc(C(=O)Nc4ccc(C)c(F)c4)ccc3c2=O)c(OC)c1 | -4.3% | x | -0.1 | 7.08µM* | -2.4% | u
CC(=O)c1cc2ccccc2c2ccccc12 | x | -1.0% | x | x | x | x
CCCN(CCC)c1nc2ccccc2nc1C(C#N)C(=O)OC(C)COC (configuration not stated) | 4.1% | -5.6% | -1.2 | 10µM* | 16.7% | -23.0
CCOC(=O)c1c(-c2ccccc2Cl)cn2ccccc12 | 12.9% | 25.1µM* | -2.5 | 0.0% | 15.0% | -28.6
COc1ccccc1N1CCN(Cc2cnc3ccc(Cl)cn23)CC1 | 0.1% | -3.3% | -5.3 | 7.7% | 3.0% | -90.6*
CCCCOc1ccccc1N1CCN(CCCN2C(=O)C3CCCN3C2=O)CC1 (configuration not stated) | 1.9% | -0.7% | -17.5 | -17.8% | -6.6% | -87.2*
